# Laboratory results published in PubChem BioAssay (NCI).
# About 83,000 compounds went through this panel and 20% of them were active in at least one assay; those are over-represented in the sample as a whole.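 Percent growth is the endpoint: 0 to 100 indicates growth inhibition (40 means 60% inhibition), 0 means no net growth, and negative values indicate cell death.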 Active and inactive are the calls of the source. The calls were made as follows: active = growth percent below 10; inactive = the rest.
# Tests used:
# Assay in all cases: NCI-60 one-dose screen, 48 h (100 = growth as untreated, 0 = no growth, -100 = all killed)
# Settings in all cases: 10 µM unless noted
# [1] = test system: NCI-H23 lung
# [2] = test system: NCI-H226 lung
# [3] = test system: NCI-H322M lung
# [4] = test system: HOP-62 NSCLC
# [5] = test system: NCI-H460 lung
# [6] = test system: HOP-92 NSCLC
# [7] = test system: NCI-H522 lung
# [8] = test system: A549/ATCC NSCLC
# [9] = test system: 786-0 renal
# [10] = test system: COLO 205 colon
SMILES,growth [1],growth [2],growth [3],growth [4],growth [5],growth [6],growth [7],growth [8],growth [9],growth [10]
CCN(CC)Cc1cc(Nc2nc(NC3CCC(N(C)C)CC3)c3ccccc3n2)ccc1OC (stereo not given),87.8% (inactive),75.5% (inactive),76.5% (inactive),79.4% (inactive),89.7% (inactive),25.3% (inactive),44% (inactive),67.8% (inactive),97.8% (inactive),12% (inactive)
COc1ccc(C(=O)C(C#N)c2cc(OC)c(OC)c(OC)c2)cc1 (stereo not given),113% (inactive),99.4% (inactive),105% (inactive),109% (inactive),107% (inactive),83.6% (inactive),85.2% (inactive),98.1% (inactive),97.6% (inactive),106% (inactive)
CC(C)CC(NC(=O)C(CCCN=C(N)N)NC(=O)OCc1ccccc1)C(=O)NC(CNC(=O)/C=C/c1ccccc1)C(C)C (stereo not given),109% (inactive),100% (inactive),104% (inactive),107% (inactive),108% (inactive),89.2% (inactive),98.7% (inactive),108% (inactive),101% (inactive),117% (inactive)
C=CCn1c(C)nc2cc(Nc3nc(N4CCCC4)nc4nc[nH]c34)ccc21,52.4% (inactive),58.9% (inactive),50.9% (inactive),50.6% (inactive),0.371% (active),-39.5% (active),56.3% (inactive),46.3% (inactive),-76.1% (active),73.4% (inactive)
Cc1cc(C)cc(Nc2cc(C)nc3nc(C(F)(F)F)nn23)c1,40% (inactive),37.8% (inactive),25% (inactive),47.8% (inactive),11% (inactive),69.8% (inactive),6.54% (active),27.5% (inactive),36.6% (inactive),16.7% (inactive)
Cc1cc(NC(=O)c2ccc(N)cc2)ccc1N=Nc1ccc2cc(S(=O)(=O)O)cc(S(=O)(=O)O)c2c1,103% (inactive),105% (inactive),125% (inactive),106% (inactive),117% (inactive),60.8% (inactive),129% (inactive),92.1% (inactive),112% (inactive),109% (inactive)
COc1cc(C2CC(c3ccc(Cl)cc3)=NN2C=O)ccc1OS(=O)(=O)c1ccc(C)cc1 (stereo not given),83.5% (inactive),84.5% (inactive),97% (inactive),96.6% (inactive),91% (inactive),85.1% (inactive),82.7% (inactive),78.8% (inactive),88.4% (inactive),100% (inactive)
Cc1cc2nc3c(=O)[nH]c(=O)nc-3n(CC=O)c2cc1C,108% (inactive),91% (inactive),110% (inactive),106% (inactive),106% (inactive),293% (inactive),107% (inactive),115% (inactive),105% (inactive),128% (inactive)
O=C(Nc1cccc(Cl)c1)Nc1cc(C(F)(F)F)ccc1Cl,-12.3% (active),20.8% (inactive),30.8% (inactive),41.3% (inactive),-34.6% (active),-20.3% (active),-26.9% (active),11.3% (inactive),8.47% (active),-28.2% (active)
Cn1c(=O)c2c3c(oc2c2ccccc21)C(=O)c1ccccc1C3=O,78.3% (inactive),73.2% (inactive),96.2% (inactive),81.8% (inactive),78.5% (inactive),101% (inactive),50.6% (inactive),81.7% (inactive),107% (inactive),74.5% (inactive)
CCN(C(=O)Nc1cccc2ccccc12)c1ccccc1,98.3% (inactive),98.1% (inactive),102% (inactive),93.6% (inactive),115% (inactive),96.3% (inactive),100% (inactive),98.7% (inactive),106% (inactive),105% (inactive)
COc1ccc(/C=C2\Cc3c(Br)cccc3C2=O)c(OC)c1,66% (inactive),93.7% (inactive),94.7% (inactive),69.6% (inactive),79.8% (inactive),88.2% (inactive),55.9% (inactive),68.9% (inactive),93% (inactive),80.3% (inactive)
COc1cc(/C=C/C(=O)c2c(C)nc3ccccc3c2C)ccc1OCCCOc1cc2c(cc1OC)C(=O)N1CCC[C@H]1C=N2,-19.5% (active),-4.56% (active),-58.6% (active),-6.66% (active),-61% (active),-45.1% (active),-56.9% (active),2.42% (active),-47.9% (active),-85.9% (active)
OC(c1cc2cc(Cl)ccc2c2cc(C(F)(F)F)ccc12)C1CCCCN1 (stereo not given),-78.8% (active),-73% (active),-42.7% (active),-92.3% (active),-67.8% (active),-76.1% (active),-89.6% (active),-85.9% (active),-67.5% (active),-87.2% (active)
CCN(CC)CCCCCCCNc1cc(OC)cc2c(C)ccnc12,87.6% (inactive),86.6% (inactive),94.8% (inactive),93.3% (inactive),85.2% (inactive),57.5% (inactive),71.4% (inactive),94.7% (inactive),80.8% (inactive),72.9% (inactive)
CCCCCCCCCC1=NC(C)(C)CN1C(C)(C)CO,89.1% (inactive),105% (inactive),89.4% (inactive),100% (inactive),105% (inactive),91% (inactive),80.9% (inactive),99.6% (inactive),100% (inactive),184% (inactive)
COc1ccc(-c2oc(=O)ccc2-c2cc(OC)c(OC)c(OC)c2)cc1F,81.4% (inactive),82.9% (inactive),95.4% (inactive),67.3% (inactive),56.3% (inactive),62.6% (inactive),50.8% (inactive),27.8% (inactive),75.2% (inactive),57.5% (inactive)
CC1CCN(Cc2ccc(NC(=O)c3cc4ccc5cccnc5c4[nH]3)cc2)CC1,25.2% (inactive),43% (inactive),49.2% (inactive),26.2% (inactive),8.35% (active),63.7% (inactive),23% (inactive),25.7% (inactive),36.8% (inactive),-16.3% (active)
CC(OC(=O)Nc1cccc(Cl)c1)C(=O)O (stereo not given),97.9% (inactive),96.4% (inactive),101% (inactive),86.7% (inactive),108% (inactive),92.2% (inactive),80.9% (inactive),99.1% (inactive),96% (inactive),113% (inactive)
Cc1cc(O)c(C2=NN(c3ccc(S(N)(=O)=O)cc3)C(c3ccc(Cl)cc3)C2)c(C)c1Cl (stereo not given),78.8% (inactive),106% (inactive),75.3% (inactive),84.3% (inactive),3.35% (active),21.3% (inactive),57.7% (inactive),33.2% (inactive),43.3% (inactive),30.8% (inactive)
C=CCn1c(SCC(=O)Nc2ccc(/C(C)=N\O)cc2)nnc1-c1cc(-c2ccccc2)nc2ccccc12,38.9% (inactive),65.4% (inactive),69.2% (inactive),67.9% (inactive),52.1% (inactive),99.5% (inactive),41.6% (inactive),43.9% (inactive),45.2% (inactive),64.2% (inactive)
CCCCC(CCc1ccccn1)C(=O)c1ccccc1 (stereo not given),98.8% (inactive),118% (inactive),103% (inactive),106% (inactive),112% (inactive),94.9% (inactive),131% (inactive),111% (inactive),110% (inactive),112% (inactive)
O=C(Nc1cnc(C(F)(F)F)cn1)c1cc(Cl)ccc1O,2.55% (active),8.55% (active),7.76% (active),-4.96% (active),4.18% (active),-6.58% (active),-12.6% (active),2.57% (active),0.361% (active),14.2% (inactive)
CC(C)OC(=O)c1ccc([N+](=O)[O-])cc1,103% (inactive),106% (inactive),111% (inactive),110% (inactive),109% (inactive),84.1% (inactive),105% (inactive),101% (inactive),109% (inactive),123% (inactive)
c1ccc2c(c1)cnc1ccccc12,102% (inactive),111% (inactive),103% (inactive),102% (inactive),110% (inactive),99.5% (inactive),81.6% (inactive),93.7% (inactive),92.6% (inactive),129% (inactive)
O=c1[nH]cnc2nc[nH]c12,113% (inactive),98.9% (inactive),94.9% (inactive),106% (inactive),103% (inactive),104% (inactive),99.2% (inactive),105% (inactive),114% (inactive),112% (inactive)
CCOC(=O)C(=CNc1ccccc1Cl)C(=O)OCC,103% (inactive),122% (inactive),110% (inactive),94.5% (inactive),103% (inactive),97.2% (inactive),72% (inactive),85.6% (inactive),87.7% (inactive),129% (inactive)
CCN(CC)C(Cl)=Nc1ccc(Cl)cc1,104% (inactive),96.2% (inactive),103% (inactive),99.8% (inactive),106% (inactive),108% (inactive),91.1% (inactive),97.3% (inactive),99.8% (inactive),103% (inactive)
